TRPML1 ag – human mucolipin-1 channel agonism | TRPML1-expressing cells, Ca2+ dye fluorescence, FDSS | activation, % (no concentration beside the values) | hit rate 0.12% among 410,000; in the data active means activation above about 50%; inconclusive means mostly about 30% to 49%; further: 0% is about no effect
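Tet-induced TRPML1-DL cells, 1,500 per well, cultured overnight, were loaded with a no-wash Ca2+ dye for 45–90 min. Calcium fluorescence was recorded on the FDSS for 110 s after compound addition, before the EC80 agonist (4 uM 54-4) was added.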
TSG101-PTAP inh – blocks PTAP/TSG101 interaction to inhibit HIV-1 budding | Fluorescence polarization, FITC-PTAP peptide / Tsg101 binding | Potency, µM (highest dose often 115 µM), for inactives: top-dose activity change, negative = inhibition, usual class: inhibitors | 340,000 tested, under 10 active; active means well fitted inhibition curve with a large enough effect in the main read-out, with a control signal flat, not every such curve was filed as active; inconclusive means small, poorly fitted or top-dose-only effect, or effect the other way, or a change in a side signal; inactive means no such curve, though single readings can be large or run the other way; further: potency means the concentration at half of the fitted maximal effect; % of control where 0% means no effect
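Compounds were pin-transferred onto Tsg101 binding domain (10 uM final) in HEPES pH 7.5 buffer, then FITC-PTAP peptide was added at 50 nM final. After 20 min at RT, polarization reported peptide displacement across a qHTS concentration series.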
TRHR enhancer – allosteric enhancers of human TRH receptor; P34981; TRHR cells, fluo-8 calcium fluorescence, EC20 TRH enhancement; enhancement, % at 2 µM; hit rate 0.66% among 360,000; AID 493056; in the data active means enhancement above about 30%; further: 0% is about no effect
Target sequence (P34981 whole entry, looked up): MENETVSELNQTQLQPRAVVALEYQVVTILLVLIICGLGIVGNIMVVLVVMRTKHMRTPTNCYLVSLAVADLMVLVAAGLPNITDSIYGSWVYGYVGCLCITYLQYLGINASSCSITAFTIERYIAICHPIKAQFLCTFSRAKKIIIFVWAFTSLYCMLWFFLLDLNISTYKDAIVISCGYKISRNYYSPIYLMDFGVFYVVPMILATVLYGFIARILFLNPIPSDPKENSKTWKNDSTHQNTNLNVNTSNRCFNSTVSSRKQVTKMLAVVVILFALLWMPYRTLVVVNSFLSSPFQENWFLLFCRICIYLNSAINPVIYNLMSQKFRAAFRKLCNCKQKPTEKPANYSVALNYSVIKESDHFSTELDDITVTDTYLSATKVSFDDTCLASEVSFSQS
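TRHR-expressing cells loaded with fluo-8 calcium dye were read kinetically (ex 480/em 530) during compound addition, then stimulated with an EC20 of TRH (10 nM final). Enhancement of the Gq-mediated intracellular calcium response was scored.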
TRPML1 inh – human mucolipin-1 channel inhibition. hit rate 0.02% among 390,000. TRPML1-inducible cells, Ca2+ dye fluorescence, FDSS; active compounds read low; inhibition of EC80 agonist-evoked calcium signal. Q9GZU1. activity change, negative = inhibition, % (no concentration beside the values); in the data active means activity change below about -50%; inconclusive means between about -30% and that limit;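 further: stimulus is agonist 54-4 at its EC80 concentration; on the % scale 0 is the no-effect control and ±100 the full control effect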
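Tet-induced TRPML1-DL cells loaded with Ca8 no-wash calcium dye were read kinetically on FDSS. Compound addition was followed by EC80 agonist 54-4 (4 uM final); inhibition was read over 110 s.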
TRHR ag – activates the human TRH receptor; AID 493084; hit rate 0.18% among 360,000; P34981; TRHR cells, calcium flux fluo-8, FDSS agonist mode; activation, % at 2 µM; in the data active means activation above about 30%; further: 0% is about no effect
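TRHR-expressing cells, plated overnight in medium with 10% serum, were loaded with fluo-8 calcium dye at room temperature. After a 10 s baseline, library compound was pin-added and calcium release was recorded kinetically (ex 480/em 530) as agonist response.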
The depositor's hits bear a star; ? = inconclusive; / = no result shown. Rows were chosen to be rich in hits. Some 0.81% of all compounds tested hit in one or more screens of this group.

SMILES	TRPML1 ag	TSG101-PTAP inh	TRHR enhancer	TRPML1 inh	TRHR ag
Cc1ccc(S(=O)(=O)Nc2cc(C(F)(F)F)ccc2N2CCOCC2)cc1	?	0%	33*	12	0
COC(=O)c1ccc(Cl)c(-c2ccc(/C=N/NC(=O)Nc3ccccc3)o2)c1	-1	-2%	31*	-14	0
Cc1ccc(/C=C2\SC(=S)N(CCCC(=O)Nc3cc(C)on3)C2=O)cc1	-1	-3%	0	-3	0
O=S(=O)(c1ccc2c(c1)OCCO2)N1CCN(S(=O)(=O)c2ccccc2Cl)CC1	/	/	1	/	0
N#C/C(=C\c1cc(Br)c(O)c(Br)c1)c1nc2ccccc2c(=O)[nH]1	2	/	20	8	78*
CCNc1nc(Oc2ccc(=O)[nH]n2)nc(SC)n1	-1	-6%	32*	7	0
Cc1cnc2ccc3ccccc3c2c1C	-1	/	/	/	/
COC(=O)CCC(=O)NC1CC(C)(C)Cc2c1cnn2-c1ccc(F)cc1 (configuration not stated)	0	1%	38*	43	0
COc1cc2nc(N3CCCCC3)nc(NC3CCN(Cc4ccccc4)CC3)c2cc1OC	0	/	/	/	/
O=C(O)c1cc(-c2ccc(/C=C3\NC(=O)N(c4ccccc4)C3=O)o2)ccc1Cl	-1	0%	-5	-4	0
O=S1(=O)CCO[C@H]2CCCC[C@@H]2N1Cc1cccc(F)c1	-1	/	/	/	/
CN(C)c1ccc(Cn2ccc3ccccc32)cc1	0	/	/	/	/
CCCC(=O)Oc1ccc2[nH]c(C(=O)c3cc4ccccc4[nH]3)cc2c1	0	/	/	/	/
Cc1ccc(NC(=O)CSc2nc(=O)cc(N)n2CCc2ccccc2)cc1	0	0%	-8	3	0
O=C(O)c1ccc(-n2c(/C=C\c3ccc(O)cc3)nc3ccccc3c2=O)cc1	4	/	12	54	2
C(=C\c1ccnc2ccccc12)/c1cc2c3c(c1)CCCN3CCC2	-1	/	/	/	/
COC(=O)C[C@H]1c2cc(F)ccc2S(=O)(=O)N1C1CC1	-1	/	/	/	/
COc1ccc(-n2nc3c(c2NC(=O)C(=O)N2CCN(C)CC2)CSC3)cc1	1	/	43*	8	0
CN1/C(=C\C=C2/C(=O)Oc3ccccc3C2=O)C(C)(C)c2ccccc21	99*	?	-30	-12	217*
Cc1ccc2oc(=O)n(CC(=O)OCCC(C)C)c2c1	2	2%	35*	7	-1
Cc1csc(=O)n1CC(=O)OCC(=O)Nc1ccc(F)c(F)c1	3	1%	33*	0	0
CCCN(C)CCCOc1cc2nc(N3CCCN(C)CC3)nc(NC3CCN(C)CC3)c2cc1OC	0	/	/	/	/
CSc1nc2ccc3nc(NC(=O)c4ccccc4)sc3c2s1	0	-1%	37*	-4	0
COc1ccccc1C(C)NCC(=O)c1c(C)[nH]c2ccccc12 (configuration not stated)	0	/	/	/	/
O=C1NC(=S)SC1=Cc1cccs1	-1	-4%	/	-7	/
SMILES	TRPML1 ag	TSG101-PTAP inh	TRHR enhancer	TRPML1 inh	TRHR ag
NC(=O)C1(c2ccccc2)CCCN1C(=O)c1ccc(Br)cc1 (configuration not stated)	0	-1%	-3	-10	-1
Cc1cc2nn(-c3ccc(F)cc3)nc2cc1N	0	0%	32*	-15	-1
CN(C)c1ccc(/C=C/c2nc3ccccc3c(=O)n2-c2ccc(C(=O)O)cc2)cc1	64*	?	30*	19	121*
Cc1nnc2ccc(-c3cccc(NS(=O)(=O)c4ccccc4Cl)c3)nn12	0	-2%	36*	-5	0
COc1ccc(C(=O)Nc2cccc(-c3ccc(N4CCOCC4)nn3)c2)cc1	-1	-5%	37*	2	0
COc1ccccc1C(=O)N1N=C(c2ccc(NS(C)(=O)=O)cc2)CC1c1cccs1 (configuration not stated)	2	-7%	34*	14	-1
O=C(CCN1C(=O)C2CCCCC2C1=O)N1CCN(S(=O)(=O)c2cccc(F)c2)CC1 (configuration not stated)	0	-1%	30	-11	0
C/C(=N/NC(=O)Nc1ccccc1)c1ccc(C)cc1	1	-4%	33*	37	0
Clc1cccc(OCCCCN2CCCCC2)c1	0	-3%	34*	-12	0
Cc1ccnc(NS(=O)(=O)c2ccc(N3C(=O)C4CCCCC4C3=O)cc2)n1 (configuration not stated)	1	-12%	37*	-9	-1
OCCCc1nc2n(n1)C(c1cccs1)C=C(c1ccccc1)N2 (configuration not stated)	/	/	-2	/	41*
Cc1cccc(NC(=O)CN(C)C(=O)c2ccc3ccccc3n2)c1C	-1	0%	-1	9	0
O=C1c2cccc3c([N+](=O)[O-])ccc(c23)C(=O)N1c1ccccn1	1	1%	4	17	-1
COC(=O)c1cc(S(=O)(=O)N2CCN(c3ccccc3)CC2)c[nH]1	0	1%	-2	29	1
Cc1ccccc1NC(=O)CSc1n[nH]c(-c2ccccn2)n1	2	-2%	35*	-3	0
O=[N+]([O-])c1ccc(C=C2c3ccccc3-c3ccccc32)cc1	-1	/	/	/	/
CCCC(=O)NC(=S)Nc1ccc(S(=O)(=O)Nc2ccc(OCC)cc2)cc1	13	2%	13	-15	3
CCOC(=O)N1CCC(Nc2nc(OC)nc(OC)n2)CC1	-1	-4%	0	-6	0
C[n+]1c(/C=C/c2ccc(N)cc2)sc2ccccc21	0	/	/	/	/
COc1cc(NC(=O)c2cccc(Br)c2)nc(OC)n1	0	1%	34*	-21	-3
O=C(c1cc2ccc3cccnc3c2[nH]1)N1CCN(c2ccc(Cl)cc2)CC1	1	/	6	-9	1
Cc1ccc(CN2[C@H]3CCCC[C@@H]3OCCS2(=O)=O)cc1	-1	/	/	/	/
c1ccc(Nc2nc3ccccc3n3cnnc23)cc1	-1	-10%	34*	-3	-1
Cc1ccc(C)c(S(=O)(=O)Nc2nc3ccc(S(N)(=O)=O)cc3s2)c1	2	-3%	41*	7	0
COc1ccc(S(=O)(=O)Nc2cc3c(C(C)=O)c(C)oc3c3ccccc23)cc1	62*	-1%	8	-14	1
CC1CCN(C(=S)NC(=O)c2cccc([N+](=O)[O-])c2)CC1	-1	-9%	1	4	0
CCCN1CC(=O)N2C(c3cccc(OC)c3OC)c3[nH]c4ccccc4c3C[C@H]2C1=O (some centres not stated)	15	-4%	19	-7	5
Cc1nnc(NC(=O)CSc2nnc(Cc3cccn3C)n2-c2ccccc2)s1	0	-3%	39*	-1	0
COc1cc2c(NC3CCN(C(C)C)CC3)nc(N3CCCN(C)CC3)nc2cc1OCCOCCN(C)C	0	/	/	/	/
Cc1nnc(NC(=O)CSc2nnc(Cc3cccn3C)n2-c2cccc(C)c2C)s1	/	/	-3	/	-1
